# Sampled rows, rich in hits. Any-hit rate of the full collection: about 18%.
# TGFb inhibitor – blocks TGF-b signaling; Potency, µM (titrated, usually from 46.1 µM), without a hit: at the top dose activity, negative = inhibition, most hits filed as inhibitors; HepG2 CAGA-GFP TGF-b/SMAD3 reporter, GFP fluorescence, 18 h; TGF-beta stimulated, 500 pg/mL final; 1.2% of 410,000 active; AID 588855; note: potency is the fitted concentration of half-maximal effect; % is set by controls: 0 for no effect and ±100 for the full control effect; nearly all actives have a fitted effect of over 65% in size
#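 Inhibition was scored as loss of TGF-beta-induced (500 pg/mL final, 18 hours, 37 degrees C) GFP in HEPG2 cells carrying a CAGA-GFP reporter, in DMEM with 1% FBS. Well GFP was summed per cell; Activity was normalised to unstimulated and stimulated DMSO wells, then concentration-response fitting.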
# DT40 TDP1 no CPT – qHTS for Inhibitors of human tyrosyl-DNA phosphodiesterase 1 (TDP1): qHTS in cells in absence of CPT. 15% of 420,000 active. Potency, µM (top dose mostly 46.2 µM), inactives show at the top dose activity change, negative = growth inhibition, hits mostly inhibitors. DT40 Tdp1-/- hTDP1 cells, no CPT, ATP luminescence, 48 h; note: potency is the fitted concentration of half-maximal effect; % is set by controls: 0 for no effect and ±100 for the full control effect; nearly all actives have a fitted effect of over 55% in size
#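 Growth of hTDP1-complemented DT40 Tdp1-knockout cells is measured by ATP luminescence after at least 48 hr compound exposure at 37 °C, with DMSO substituting for the 20 nM CPT used in the parallel screen.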
# IL-1B inflam inh – inflammasome signaling inhibition, IL-1 beta readout; 4.7% of 360,000 active; activity change, % at 57.5 µM; THP-1 LPS/ATP IL-1B secretion, AlphaLISA, 16 h; hits give low values; in the data active = activity change below about -50%; inconclusive = mostly about -30% to -49%; note: % is set by controls: 0 for no effect and ±100 for the full control effect
#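 THP-1 cells pretreated 1 hr with compounds (up to 57.5 uM final), then stimulated with LPS (250 ng/mL final) plus ATP (1.25 mM final); secreted IL-1B measured by AlphaLISA after 16 hr, decreased signal indicating inhibition.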
# TDP1 inh – TDP1 (human) enzyme inhibition; recombinant TDP1, AlphaScreen DNA substrate cleavage; 0.28% of 350,000 active; AID 485290; Q9NUW8; Potency, µM (series often up to 130 µM), inactives show at the highest dose activity change, negative = inhibition, hits mostly inhibitors; note: potency is the fitted concentration of half-maximal effect; % is set by controls: 0 for no effect and ±100 for the full control effect; nearly all actives have a fitted effect of over 40% in size
# Target sequence (Q9NUW8 whole entry, looked up): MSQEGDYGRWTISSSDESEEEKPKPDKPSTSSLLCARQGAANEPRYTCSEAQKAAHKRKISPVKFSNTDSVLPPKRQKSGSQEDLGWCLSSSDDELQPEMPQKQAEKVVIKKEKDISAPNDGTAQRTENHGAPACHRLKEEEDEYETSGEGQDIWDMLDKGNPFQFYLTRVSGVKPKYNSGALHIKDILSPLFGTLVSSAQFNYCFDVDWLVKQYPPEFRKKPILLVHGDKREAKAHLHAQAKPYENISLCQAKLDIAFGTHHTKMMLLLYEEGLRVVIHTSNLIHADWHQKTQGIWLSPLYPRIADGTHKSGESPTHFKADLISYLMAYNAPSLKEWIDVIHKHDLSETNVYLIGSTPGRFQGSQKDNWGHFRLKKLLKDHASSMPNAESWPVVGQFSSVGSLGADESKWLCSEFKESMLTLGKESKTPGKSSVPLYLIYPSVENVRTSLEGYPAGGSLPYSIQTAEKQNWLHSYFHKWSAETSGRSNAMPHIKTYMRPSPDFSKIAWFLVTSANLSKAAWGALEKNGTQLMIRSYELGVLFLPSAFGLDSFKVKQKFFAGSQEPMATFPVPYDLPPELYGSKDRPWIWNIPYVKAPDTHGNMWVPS
#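 Compounds were preincubated with Tdp1 (1 nM final) for 15 min at room temperature before substrate (15 nM final) started a 5 min reaction; beads (10 ug/ml final) were then added for 10 min before AlphaScreen detection.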
# HepG2 viability – kills HepG2 cells in TGF-b inhibitor counter-screen | 0.76% of 410,000 active | HepG2 CAGA-GFP viability, ATP luminescence, 18 h | Potency, µM (doses to about 46.1 µM), inactives show at the top dose activity change, negative = cytotoxicity, most hits filed as cytotoxic; note: potency is the fitted concentration of half-maximal effect
#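 HepG2 CAGA-GFP cells (1000/well, DMEM with 1% FBS) received compound, then TGF-beta at 500 pg/mL final, and were incubated 18 hours at 37 degrees C. Viability was read by CellTiter-Glo luminescence. Media-only wells were set as complete cell-killing and DMSO as no toxicity.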
# DT40 TDP1 CPT – growth inhibition of DT40 Tdp1-/-;hTDP1 cells with camptothecin (screen for TDP1 inhibitors) | chicken DT40 Tdp1-/-;hTDP1 cells + 20 nM CPT, ATP luminescence, 48 h | Potency, µM (titrated, usually from 46.2 µM), without a hit: at the top dose activity change, negative = growth inhibition, hits mostly inhibitors | 12% of 420,000 active | AID 686979; note: potency is the fitted concentration of half-maximal effect; % is set by controls: 0 for no effect and ±100 for the full control effect; nearly all actives have a fitted effect of over 55% in size
#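 Chicken DT40 Tdp1-/- cells complemented with human TDP1, 400 cells/well, exposed to compounds plus 20 nM camptothecin for at least 48 h at 37 C; viability read as ATP content by CellTiter-Glo luminescence.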
# * marks the source's active call; other numbers are inactive results; ? = inconclusive; / = no result given; [ ] = dose if it differs, or a comment. Unless noted, calls come from the whole dose curve; as a rule, active = well fitted curve in the direction sought with a large enough effect; inconclusive = small, poorly fitted or top-dose-only effect, or another doubt; inactive = no such curve, though single readings can be large; an effect the other way counts as inactive or inconclusive.
SMILES,TGFb inhibitor,DT40 TDP1 no CPT,IL-1B inflam inh,TDP1 inh,HepG2 viability,DT40 TDP1 CPT
CN1CCCN(C(=O)[C@@H]2C[C@@H](Sc3nc4ccccc4[nH]3)CN2Cc2ccc(OC(F)(F)F)cc2)CC1,/,?,/,/,/,-16%[9.04 µM]
COc1cccc(S(=O)(=O)NCC(=O)Nc2ccc(C(C)(C)C)cc2)c1,-9%,?,-60*,0%,2%,?
CCCCn1c(N)c(N(CCOC)C(=O)c2cc(-c3ccccc3Cl)nc3ccccc23)c(=O)[nH]c1=O,19%,1%,-11,10%[0.505 µM],-47%,-2%
Cc1cccc(OCCn2nc(C(=O)O)c3ccccc3c2=O)c1,9%,-28%,15,9%,27%,-18%
CCOC(=O)C1=C(C)N=c2s/c(=C/c3cccc([N+](=O)[O-])c3O)c(=O)n2C1c1ccccc1 (stereo not given),-14%,16µM*,14,/,4%,13µM*
CS(=O)(=O)N1CCN(c2ccc(C(=O)N3CCOCC3)cc2[N+](=O)[O-])CC1,-1%,-19%,-1,-1%,9%,-5%
O=C(CSc1ccc2ccccc2n1)N/N=C/c1ccc(O)cc1,4%,?,56,/,-16%,?
COc1ccc(-c2nnc3n2N=C(c2cc(OC)ccc2OC)CS3)cc1,/,/,/,16%,/,/
O=C(O)c1ccc(Br)c(S(=O)(=O)N2CCCC2)c1,21%,-21%,-11,-8%,-38%,-4%
N#C/C(=N\Nc1cccc([N+](=O)[O-])c1)C(=O)c1ccc(Br)cc1,6.3µM*,6.5µM*,-64*,11%,-39%,5.8µM*
N#Cc1nc(-c2ccccc2Cl)oc1N1CCOCC1,-4%,?,-23,11%,-29%,?
CC1=NN(c2ccccc2)C(=O)/C1=C\C=C\c1ccccc1,8.9µM*,7.3µM*,/,11%,-56%,4.6µM*
CC(C)C[C@H](NC(=O)c1nc[nH]c1C(=O)NCCCCCNC(=O)OC(C)(C)C)C(=O)OC(C)(C)C,?,18µM*,-3,12%,-32%,?
CCc1cc(=O)[nH]c(SCc2nc(-c3cccc(Cl)c3)no2)n1,-15%,16µM*,/,0%,-10%,18µM*
COc1ccc(CCNC(=O)c2ccc(-c3ccc([N+](=O)[O-])cc3)o2)cc1OC,?,?,?,0%,-31%,18µM*
Cc1cccc(NC(=O)c2nc[nH]c2C(=O)N[C@@H](C)C(=O)OC(C)(C)C)c1,?,?,-67*,10%,-26%,18µM*
O=C(Nc1cc(=O)[nH]c2nc(-c3ccccc3)nn12)c1ccccc1Cl,9%,12µM*,38,3%,-3%,-20%
COc1ccc(NCc2ccccc2[N+](=O)[O-])cc1OC,6%,16µM*,-1,8%,10%,16µM*
COc1ccc(Nc2nc(-c3ccc(OC)cc3)cs2)cc1,19%,-14%,?,3%,10%,-3%
CC(C)(C)C(=O)C(Cl)C(=O)Nc1ccccc1 (stereo not given),?,4.1µM*,?,/,8.9µM*,5.2µM*
Cc1cc(C)c(NC(=O)c2cc(S(=O)(=O)N3CCC4(CC3)OCCO4)ccc2F)c(C)c1,-6%,?,/,8%,1%,-22%
N#Cc1ccccc1NC(=O)COC(=O)c1ccc2c(c1)OCO2,-3%,?,3,0%[56.1 µM],-3%,2%
Cc1cc(SCC(=O)NC(=O)NCc2ccco2)nc2c(C)cccc12,?,29µM*,15,-13%,-10%,?
COc1ccc(N2CCN(S(=O)(=O)CCNC(=O)c3c(F)cccc3Cl)CC2)cc1,-2%,-22%,/,7%,2%,-2%
COc1cccc(CNC(=O)COc2ccc(C(=O)c3ccccc3)cc2)c1,-11%,16µM*,-20,/,-12%,?
SMILES,TGFb inhibitor,DT40 TDP1 no CPT,IL-1B inflam inh,TDP1 inh,HepG2 viability,DT40 TDP1 CPT
CC(C)C1C(=O)N(Cc2cn(CCC3OCCCO3)nn2)CCS(=O)(=O)N1Cc1ccc(-c2cccc(N(C)C)c2)cc1 (stereo not given),1%,-3%,7,/,-18%,5%
CC(C)c1cc(C(=O)N2CCCC(CCC(=O)N3CCN(c4ccccn4)CC3)C2)no1 (stereo not given),-27%,23µM*,12,/,-10%,23µM*
COCCN(CCOC)Cc1cc(=O)oc2cc(C)c(C)cc12,-5%,?,-12,/,0%,9%
c1ccc(N=Nc2ccc3cccccc2-3)cc1,-25%,?,-93*,/,-43%,-27%
O=C(c1cc(COc2ccc(F)cc2Cl)on1)N1CCCC(c2ccccc2)C1 (stereo not given),-22%,?,-64*,9%,-20%,?
COc1ccc2cc(C(=O)NCc3ccc4c(c3)CCN4C(=O)c3ccc(C)cc3)[nH]c2c1,-8%,?,/,5%,-1%,13µM*
COc1ccc(OCC(=O)N2CCN(C(=O)c3cc(OC)c(OC)c(OC)c3)CC2)cc1,-1%,-12%,/,1%[12.3 µM],-2%,-5%
COc1ccc(-n2nc(C(=O)N3CCCCC3)c3c4ccccc4n(C)c3c2=O)cc1Cl,-12%,16µM*,/,2%,-14%,4.1µM*
COc1cccc(=O)c2c(C)n(CC(=O)c3ccccc3)c(C)c12,-6%,-21%,-21,6%,-6%,?
Cc1ccc(CN(C(=O)N2CCN(C)CC2)S(=O)(=O)c2ccc(C)cc2)cc1,7%,0%,4,0%,5%,16%
CCOc1ccccc1C1NC(=O)NC(C)=C1C(=O)OC1CCCCC1 (stereo not given),-11%,?,-68*,5%,-26%,?
O=C(NCc1ccco1)c1ccc(N2CCCCC2)c([N+](=O)[O-])c1,2%,-27%,?,8%,6%,1%
CN(CCO)C(=O)c1cn(C2CCCN(Cc3cccc4ccccc34)C2)nn1 (stereo not given),/,-12%,/,/,/,1%
CC(C)C1C(=O)N(S(C)(=O)=O)[C@H]2CCN(C(=O)/C=C/CN3CCCCC3)[C@@H]12 (stereo not given in full),/,/,/,11%,/,/
COc1ccc(C(=O)Nc2nc3n(n2)C(c2ccc(Cl)cc2)C=C(c2ccccc2)N3)cc1OC (stereo not given),17%,15µM*,/,6%,-23%,15µM*
CCOc1ccc(NC(=O)N(C)CCc2c(C)nn(C)c2C)cc1,17%,-28%,/,9%,-5%,1%
Cn1c(=O)c2c(nc(-c3ccccc3)n2C)n(Cc2ccccc2)c1=O,-1%,21µM*,4,-1%,10%,16µM*
CNc1nc(OC)nc(N(C#N)CN2C(=O)c3ccccc3S2(=O)=O)n1,-21%,16µM*,-82*,0%,-34%,15µM*
